# Experiments:
# [1] = molecular target: Ribosomal protein S6 kinase alpha-6 (Homo sapiens) (UniProt Q9UK32); settings: at 1 µM;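 note: each value is a mean inhibition of RSK4 from a GSK PKIS panel screen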
# [2] = molecular target: T1, Serine/threonine-protein kinase Sgk1 (Homo sapiens) (UniProt O00141); settings: at 0.1 µM
# T1 sequence (whole entry): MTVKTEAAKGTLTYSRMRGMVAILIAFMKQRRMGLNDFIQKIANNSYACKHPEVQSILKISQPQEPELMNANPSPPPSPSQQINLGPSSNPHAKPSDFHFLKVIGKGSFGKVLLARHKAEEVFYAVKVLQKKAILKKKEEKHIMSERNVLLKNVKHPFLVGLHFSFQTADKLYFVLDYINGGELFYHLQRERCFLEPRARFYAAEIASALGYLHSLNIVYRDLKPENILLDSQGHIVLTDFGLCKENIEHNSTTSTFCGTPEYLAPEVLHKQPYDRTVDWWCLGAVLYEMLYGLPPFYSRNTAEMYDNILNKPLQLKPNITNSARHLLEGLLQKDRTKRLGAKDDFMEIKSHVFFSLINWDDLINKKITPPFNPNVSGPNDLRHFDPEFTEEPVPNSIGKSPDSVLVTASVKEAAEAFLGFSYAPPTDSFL
# [3] = molecular target: T1, Serine/threonine-protein kinase Sgk1 (Homo sapiens); settings: at 1 µM
# [4] = molecular target: T2, Serine/threonine-protein kinase Sgk2 (Homo sapiens) (UniProt Q9HBY8); settings: at 0.1 µM
# T2 sequence (whole entry): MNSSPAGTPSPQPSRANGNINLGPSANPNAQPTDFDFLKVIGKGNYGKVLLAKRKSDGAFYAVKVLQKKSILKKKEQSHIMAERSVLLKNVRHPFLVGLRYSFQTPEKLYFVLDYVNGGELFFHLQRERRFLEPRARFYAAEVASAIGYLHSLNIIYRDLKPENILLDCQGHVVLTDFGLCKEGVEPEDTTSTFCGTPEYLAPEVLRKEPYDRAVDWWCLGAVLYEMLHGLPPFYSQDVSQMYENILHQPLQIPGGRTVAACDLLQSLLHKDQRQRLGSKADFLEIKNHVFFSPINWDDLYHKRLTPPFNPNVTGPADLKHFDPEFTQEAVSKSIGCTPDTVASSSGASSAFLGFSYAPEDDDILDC
# [5] = molecular target: T2, Serine/threonine-protein kinase Sgk2 (Homo sapiens); settings: at 1 µM
# [6] = molecular target: T3, Serine/threonine-protein kinase Sgk3 (Homo sapiens) (UniProt Q96BR1); settings: at 0.1 µM
# T3 sequence (whole entry): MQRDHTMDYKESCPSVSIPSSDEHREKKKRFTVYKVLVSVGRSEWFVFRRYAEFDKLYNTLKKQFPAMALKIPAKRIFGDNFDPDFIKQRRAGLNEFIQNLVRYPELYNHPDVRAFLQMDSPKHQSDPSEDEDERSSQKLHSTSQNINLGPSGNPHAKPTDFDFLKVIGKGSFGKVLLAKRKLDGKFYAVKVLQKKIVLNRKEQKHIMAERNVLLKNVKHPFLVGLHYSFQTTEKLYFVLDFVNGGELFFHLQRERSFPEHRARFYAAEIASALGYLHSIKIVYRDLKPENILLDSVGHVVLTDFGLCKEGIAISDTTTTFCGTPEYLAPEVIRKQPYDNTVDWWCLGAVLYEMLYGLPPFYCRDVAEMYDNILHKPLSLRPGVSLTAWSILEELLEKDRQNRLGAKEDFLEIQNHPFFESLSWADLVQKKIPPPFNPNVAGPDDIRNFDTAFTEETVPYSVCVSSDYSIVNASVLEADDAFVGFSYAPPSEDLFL
# [7] = molecular target: T3, Serine/threonine-protein kinase Sgk3 (Homo sapiens); settings: at 1 µM
# [8] = molecular target: 5'-AMP-activated protein kinase catalytic subunit alpha-1 (Homo sapiens) (UniProt Q13131); settings: at 0.1 µM
# Sequence of 5'-AMP-activated protein kinase catalytic subunit alpha-1 (Homo sapiens) (Q13131 whole entry, looked up): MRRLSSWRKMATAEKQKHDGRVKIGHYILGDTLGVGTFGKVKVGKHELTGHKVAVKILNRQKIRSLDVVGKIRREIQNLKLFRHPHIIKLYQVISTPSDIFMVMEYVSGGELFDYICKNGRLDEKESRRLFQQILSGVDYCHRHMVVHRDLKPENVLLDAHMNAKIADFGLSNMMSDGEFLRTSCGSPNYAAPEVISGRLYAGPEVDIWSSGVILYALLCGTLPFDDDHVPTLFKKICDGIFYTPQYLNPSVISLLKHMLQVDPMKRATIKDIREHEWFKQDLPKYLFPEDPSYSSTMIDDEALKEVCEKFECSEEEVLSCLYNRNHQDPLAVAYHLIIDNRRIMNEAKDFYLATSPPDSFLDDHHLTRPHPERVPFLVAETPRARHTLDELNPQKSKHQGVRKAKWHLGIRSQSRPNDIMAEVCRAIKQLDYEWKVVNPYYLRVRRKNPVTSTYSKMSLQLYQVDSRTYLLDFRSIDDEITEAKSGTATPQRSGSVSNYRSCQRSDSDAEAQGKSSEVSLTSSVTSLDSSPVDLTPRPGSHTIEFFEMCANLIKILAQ
# [9] = molecular target: 5'-AMP-activated protein kinase catalytic subunit alpha-1 (Homo sapiens) (UniProt Q13131); settings: at 1 µM
# [10] = molecular target: 5'-AMP-activated protein kinase catalytic subunit alpha-2 (Homo sapiens) (UniProt P54646); settings: at 0.1 µM;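 note: mean inhibition measured on the AMPK complex of alpha2, beta1 and gamma1 subunits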
# Sequence of 5'-AMP-activated protein kinase catalytic subunit alpha-2 (Homo sapiens) (P54646 whole entry, looked up): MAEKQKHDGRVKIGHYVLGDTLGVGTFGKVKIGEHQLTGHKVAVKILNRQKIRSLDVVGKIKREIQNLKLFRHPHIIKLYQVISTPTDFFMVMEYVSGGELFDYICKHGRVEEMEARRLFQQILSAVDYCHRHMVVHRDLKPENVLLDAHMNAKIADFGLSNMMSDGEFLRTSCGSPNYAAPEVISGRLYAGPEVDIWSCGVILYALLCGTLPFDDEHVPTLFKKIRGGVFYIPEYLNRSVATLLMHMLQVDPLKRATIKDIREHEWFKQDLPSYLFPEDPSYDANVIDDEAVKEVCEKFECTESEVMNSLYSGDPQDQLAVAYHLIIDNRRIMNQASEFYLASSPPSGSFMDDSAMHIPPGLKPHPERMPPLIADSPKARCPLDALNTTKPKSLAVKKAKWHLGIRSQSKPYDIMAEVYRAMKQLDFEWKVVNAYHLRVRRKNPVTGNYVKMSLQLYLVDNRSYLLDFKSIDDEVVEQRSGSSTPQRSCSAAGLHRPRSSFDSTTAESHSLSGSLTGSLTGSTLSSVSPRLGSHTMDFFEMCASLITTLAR
# Sequence of Ribosomal protein S6 kinase alpha-6 (Homo sapiens) (Q9UK32 whole entry): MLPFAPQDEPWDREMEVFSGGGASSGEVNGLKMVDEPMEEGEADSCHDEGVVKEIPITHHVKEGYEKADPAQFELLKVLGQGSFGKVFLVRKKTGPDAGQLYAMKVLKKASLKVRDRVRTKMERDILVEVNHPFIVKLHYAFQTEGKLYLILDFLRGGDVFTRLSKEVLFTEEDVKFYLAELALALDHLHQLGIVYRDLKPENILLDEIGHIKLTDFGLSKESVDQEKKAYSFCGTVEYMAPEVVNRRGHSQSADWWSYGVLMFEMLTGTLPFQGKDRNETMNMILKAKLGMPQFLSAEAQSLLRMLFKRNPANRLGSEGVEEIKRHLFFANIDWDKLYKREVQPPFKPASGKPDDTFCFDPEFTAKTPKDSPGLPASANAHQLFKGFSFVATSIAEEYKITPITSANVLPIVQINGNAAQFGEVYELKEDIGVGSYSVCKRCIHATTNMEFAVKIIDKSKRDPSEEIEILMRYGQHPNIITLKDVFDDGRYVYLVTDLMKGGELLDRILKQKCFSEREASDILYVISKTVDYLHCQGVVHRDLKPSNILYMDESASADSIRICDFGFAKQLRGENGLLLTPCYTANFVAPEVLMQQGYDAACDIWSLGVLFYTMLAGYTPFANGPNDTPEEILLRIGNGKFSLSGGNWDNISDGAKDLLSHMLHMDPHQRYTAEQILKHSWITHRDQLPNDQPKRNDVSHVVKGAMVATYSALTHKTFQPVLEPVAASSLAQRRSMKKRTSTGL
smiles,measurement,setting,value
Fc1ccc(-c2ncn(C3CCNCC3)c2-c2ccnc(Oc3ccccc3)n2)cc1,inhibition,[1],-1.23%
same,inhibition,[2],0.46%
same,inhibition,[3],0.24%
same,inhibition,[4],0.49%
same,inhibition,[5],2.09%
same,inhibition,[6],0.78%
same,inhibition,[7],2.18%
same,inhibition,[8],2.1%
same,inhibition,[9],0.47%
same,inhibition,[10],2.07%
COc1cccc(COc2cc(-n3cnc4ccccc43)sc2C(N)=O)c1,inhibition,[1],2.04%
same,inhibition,[2],3.04%
same,inhibition,[3],0.63%
same,inhibition,[4],-0.02%
same,inhibition,[5],-0.45%
same,inhibition,[6],-1.95%
same,inhibition,[7],-0.21%
same,inhibition,[8],0.92%
same,inhibition,[9],2.35%
same,inhibition,[10],-0.66%
COc1cc2c(cc1Nc1nc(Nc3ccsc3C(N)=O)c3cc[nH]c3n1)N(C(=O)CN(C)C)CCC2,inhibition,[1],16.4%
same,inhibition,[2],3.82%
same,inhibition,[3],2.11%
same,inhibition,[4],2.89%
same,inhibition,[5],2.84%
same,inhibition,[6],-0.08%
same,inhibition,[7],-0.04%
same,inhibition,[8],1.03%
same,inhibition,[9],-0.4%
same,inhibition,[10],0.93%
COc1cccc(-n2ncc3c(N/N=C/c4ccncc4)ncnc32)c1,inhibition,[1],4.33%
same,inhibition,[2],6.01%
same,inhibition,[3],16.1%
same,inhibition,[4],4.49%
same,inhibition,[5],11.9%
same,inhibition,[6],5.19%
same,inhibition,[7],6.6%
same,inhibition,[8],2.59%
same,inhibition,[9],9.15%
same,inhibition,[10],2.26%
CCn1c(-c2nonc2N)nc2c(C#CCN)ncc(OCCCN)c21,inhibition,[1],15.3%
same,inhibition,[2],1.23%
same,inhibition,[3],5.38%
same,inhibition,[4],-0.28%
same,inhibition,[5],8.17%
same,inhibition,[6],5.66%
same,inhibition,[7],40.1%
same,inhibition,[8],0.48%
same,inhibition,[9],4.78%
same,inhibition,[10],2.63%
CCn1c(-c2nonc2N)nc2c(C#CC(C)(C)O)nc(O[C@@H](CN)c3ccccc3)cc21,inhibition,[1],23.4%
same,inhibition,[2],4%
same,inhibition,[3],34.2%
same,inhibition,[4],5.31%
same,inhibition,[5],3.43%
same,inhibition,[6],64.9%
same,inhibition,[7],94.2%
same,inhibition,[8],79.2%
same,inhibition,[9],88.1%
same,inhibition,[10],24.6%
CCn1c(-c2nonc2N)nc2c(C#CC(C)(C)O)ncc(OC[C@@H]3CCCN3)c21,inhibition,[1],8.09%
same,inhibition,[2],1.28%
same,inhibition,[3],2.09%
same,inhibition,[4],3.27%
same,inhibition,[5],2.29%
same,inhibition,[6],12.7%
same,inhibition,[7],47.4%
same,inhibition,[8],6%
same,inhibition,[9],39.3%
same,inhibition,[10],0.91%

# Source: ChEMBL document CHEMBL1961873, “Compounds: GSK PKIS; Assays: Nanosyn kinase panel” (2012)
